Among the data in PubChem BioAssay (NCI) are growth inhibition values, retold here.

Test [1] is described as follows: NCI Yeast Anticancer Drug Screen. Data for the rad50 strain (AID 155).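 Further: 0% = growth of vehicle-only cultures of the same strain.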 Particulars: S. cerevisiae rad50 strain growth inhibition; at 50.0 µM; active compounds read high. The procedure, abridged:
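A DNA repair-deficient yeast mutant serves as the test organism; compound-induced growth inhibition is calculated against vehicle-treated cells.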

Test [2] is described as follows: NCI Yeast Anticancer Drug Screen. Data for the mec2-1 strain (AID 157). Particulars: S. cerevisiae mec2-1 strain, at 50.0 µM, active compounds read high. Summed up:
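Using mec2-1 yeast: add compound, measure growth, express inhibition versus vehicle-treated cultures.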

The nature of test [3]: NCI Yeast Anticancer Drug Screen. Data for the sgs1 mgt1 strain (AID 161).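 Further: 0% = growth of cultures given vehicle only.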 Particulars: S. cerevisiae sgs1 mgt1 strain, at 50.0 µM, active compounds read high. Summed up: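 Growth of a repair-deficient yeast mutant was monitored after compound treatment and expressed as inhibition relative to vehicle-treated cultures.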
The nature of test [4]: NCI Yeast Anticancer Drug Screen. Data for the cln2 rad14 strain (AID 165).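 Further: 0% = growth equal to vehicle treated cultures.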 Particulars: S. cerevisiae cln2 rad14 strain, at 50.0 µM, active compounds read high. Summed up:
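Yeast strain cln2 rad14, bearing defects in cell cycle control and DNA repair, serves as the test system; values reflect growth inhibition compared with vehicle.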

Test [5] is described as follows: NCI Yeast Anticancer Drug Screen. Data for the bub3 strain (AID 167). Particulars: S. cerevisiae bub3 mutant strain, at 50.0 µM, active compounds read high. Summed up: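 Inhibition values come from growth of compound-treated mutant yeast normalised to vehicle-treated controls.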
Test [6] in a line: NCI Yeast Anticancer Drug Screen. Data for the mlh1 rad18 strain (AID 175). Particulars: S. cerevisiae mlh1 rad18 strain growth inhibition; at 50.0 µM; active compounds read high. Summed up: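 Steps: expose repair-defective yeast to compound; measure growth; express inhibition against vehicle-treated controls.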

The structures appear in SMILES notation. About 79,000 compounds went through this panel and 15% of them were active in at least one assay; those are over-represented in the sample as a whole. Unmarked numbers belong to inactive results. Activity calls are given as the source filed them. No stated cut-off is given here; in the data, active means growth inhibition above about 70%; inactive means the rest.

As to `CC(C)(C)CC(C)(C)NS(=O)(=O)NC(C)(C)CC(C)(C)C`, the growth inhibition is 1.1% in test [1]; -31.1% in test [2]; -9.15% in test [3]; -57.3% in test [4]; 1.45% in test [5]; 0.7% in test [6].
With `CSc1n[n+](-c2ccccc2)cs1`, the growth inhibition in test [1] is 6.3%; in test [2], 6.15%; in test [3], 4.4%; in test [4] it was 6.9%; in test [5], 21.7%; in test [6] it was -3.35%.
With `CS(=O)(=O)c1nc2ncnc(N)c2[nH]1`, the growth inhibition was -6.2% in test [1]; -18.1% in test [2]; -6.3% in test [3]; -22.4% in test [4]; -27.1% in test [5]; -4.75% in test [6].
For `CCCCCC1=CC(=O)C=C(OC)C12C(=O)Oc1cc(O)c(C(=O)O)c(CCCCC)c12` (stereo not given), the growth inhibition in test [1] was 32.4%; in test [2] it was 37%; in test [3], 28.2%; in test [4] it was 48.4%; in test [5], 18.6%; in test [6], 33.8%.
As to `O=C(NC1CCCCC1)C1C(=O)C(=O)N(C2CCCCC2)C1=O` (stereo not given), the growth inhibition in test [1] was -14.5%; in test [2], -1.35%; in test [3], -13.9%; in test [4], -8.65%; in test [5], -5.8%; in test [6] it was -28.2%.
On to `C=C1CC(C)(COc2ccc3c(C)cc(=O)oc3c2)OC1=O` (stereo not given), for which the growth inhibition in test [1] was 52.9%; in test [2] it was 46.1%; in test [3] it was 47.8%; in test [4] it was 48.5%; in test [5], 20.4%; in test [6], 54.5%.
As for `CCNC(=O)CCP(=O)(CCC(=O)NCC)CCC(=O)NCC`, the growth inhibition is 7.25% in test [1]; -3.05% in test [2]; 3.9% in test [3]; -4.35% in test [4]; -6.7% in test [5]; 6% in test [6].
For the molecule `O=C(Nc1ccc(Cl)cc1)Oc1ccc(Br)cc1Br`, the growth inhibition is 10.9% in test [1]; -3.95% in test [2]; 10.7% in test [3]; 4.65% in test [4]; -2.7% in test [5]; 13.2% in test [6].
On to `Cc1ccc(NC(=O)OCC(F)(F)C(F)(F)C(F)(F)F)c(NC(=O)OCC(F)(F)C(F)(F)C(F)(F)F)c1`, for which the growth inhibition in test [1] is -9.15%; in test [2], -12.1%; in test [3] it was -8.6%; in test [4], -33.6%; in test [5] it was -4.05%; in test [6], 12.8%.
As for `Cc1cc(=O)n(C)c2ccc(N)cc12`, the growth inhibition is -3.85% in test [1]; 3.75% in test [2]; -4% in test [3]; -14.8% in test [4]; 10.5% in test [5]; 1.85% in test [6].
With `CN(C)c1c([N+](=O)[O-])cc2[nH]cnc2c1[N+](=O)[O-]`, the growth inhibition was 21.2% in test [1]; 12.2% in test [2]; 13.3% in test [3]; -2.9% in test [4]; 19.4% in test [5]; 13.7% in test [6].
In the case of `CC(C)CCCC(C)C1CCC2C3C(=O)C=C4CC(OC(=O)CCC(C)C)CCC4(C)C3CCC12C` (stereo not given), the growth inhibition in test [1] is -0.05%; in test [2], 11.9%; in test [3], 25.3%; in test [4], 19.8%; in test [5] it was -0.55%; in test [6] it was 0.25%.
`O=S(=O)(O)C1=CC(=N/Cl)/C=CC/1=N\Cl`: the growth inhibition in test [1] was -25.8%; in test [2] it was -23.8%; in test [3], -14.6%; in test [4], -4.15%; in test [5], -42%; in test [6], -25.2%.
With `CCc1c2cc(OC)c(OC)cc2cc2c3cc(OC)c(OC)cc3cc[n+]12` (tested in a mixture with another compound), the growth inhibition in test [1] was -23.1%; in test [2] it was -22.4%; in test [3], -20.1%; in test [4], -20.9%; in test [5], -42%; in test [6], -11.7%.
`CC(C)(c1cccs1)c1cscc1C(=O)O`: the growth inhibition in test [1] is -0.85%; in test [2], -6.8%; in test [3], -13.3%; in test [4], -28.8%; in test [5], -9.35%; in test [6] it was 16.7%.
Turning to `COC(=O)/C(=C\c1ccccc1N)c1cc2c(cc1Br)OCO2`, the growth inhibition is 84.2% (active) in test [1]; 40.2% in test [2]; 82.4% (active) in test [3]; 41.4% in test [4]; 44.3% in test [5]; 68.1% in test [6].
In the case of `O=C(NCc1ccccc1)c1ccc([N+](=O)[O-])cc1`, the growth inhibition in test [1] was -7.2%; in test [2], 13.8%; in test [3] it was 10.3%; in test [4], -44.2%; in test [5], 22.8%; in test [6], 11.7%.
As for `CC(C)NC(=O)OCCN=C1c2ccccc2C(Br)C(Br)c2ccccc21` (stereo not given), the growth inhibition was 3.25% in test [1]; -5.1% in test [2]; 2.05% in test [3]; 1.1% in test [4]; 4.9% in test [5]; 8.6% in test [6].
As for `COc1cc(COC(=O)c2ccc(CSc3ccc(Cl)cc3)o2)cc(OC)c1OC`, the growth inhibition was -19.4% in test [1]; -33% in test [2]; -0.75% in test [3]; -8.4% in test [4]; -13.9% in test [5]; -10.8% in test [6].
For the molecule `Cc1ccc(C(=O)c2ccccc2)cc1C[N+](C)(C)C`, the growth inhibition in test [1] was 20.3%; in test [2], 3.35%; in test [3] it was 10.3%; in test [4] it was 12%; in test [5], -5.3%; in test [6] it was 4.9%.
